Hits are enriched below; roughly 2.3% of the tested compounds scored in any of these assays.
Mcl1-Noxa inh – disrupts binding of human Mcl-1 to Noxa peptide; 1.5% of 220,000 active; inhibition, % at 21.7 µM; AID 1022; Q07820; TR-FRET Mcl-1/Noxa peptide binding, 2 h;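 active means compounds that cut the protein-peptide binding signal by more than 50% relative to plate controls in a single-dose test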;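 further: His-tagged Mcl-1 with rhodamine Noxa BH3 peptide and terbium anti-His antibody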
Target sequence (Q07820 whole entry, looked up): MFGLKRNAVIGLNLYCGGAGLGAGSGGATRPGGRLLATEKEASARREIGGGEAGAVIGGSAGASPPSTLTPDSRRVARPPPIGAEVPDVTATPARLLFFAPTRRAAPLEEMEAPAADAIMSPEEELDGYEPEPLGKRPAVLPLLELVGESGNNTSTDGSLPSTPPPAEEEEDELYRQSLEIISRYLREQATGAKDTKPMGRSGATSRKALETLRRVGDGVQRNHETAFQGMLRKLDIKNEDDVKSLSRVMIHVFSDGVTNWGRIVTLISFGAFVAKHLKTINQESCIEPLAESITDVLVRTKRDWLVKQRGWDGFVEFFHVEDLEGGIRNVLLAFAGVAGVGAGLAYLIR
Mcl-1 Bim block – disrupts Bim peptide binding to human Mcl-1. Q07820. Bead-based flow cytometry, Bim peptide-Mcl-1 binding. inhibition, % at 10 µM. 0.1% of 190,000 active. AID 1009; in the data active means inhibition above about 40%
BCLXL inh – Bcl-xL (human) inhibition. GST-Bcl-xL / FITC-Bim BH3 peptide fluorescence polarization. Q07817. 0.7% of 320,000 active. inhibition, % at 10.9 µM;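 active means inhibition above the mean of all tested compounds plus 3 SD, cutoff set per campaign, cut at about 30% in these data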;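 further: inhibitors lower millipolarization by displacing the labeled peptide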
MCL1-BIM inh – inhibitors of human MCL1 binding to BIM-BH3 peptide | GST-MCL1 / FITC-Bim-BH3 fluorescence polarization | inhibition, % at 10.9 µM | 0.68% of 320,000 active;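 active means inhibition above the mean inhibition of all tested compounds plus 3 SD, set per campaign, cut at about 40% in these data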;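 further: higher means more loss of mP so more displacement of Bim peptide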
Mcl1-Bid inh – Mcl-1/Bid interaction inhibition; Q07820; 0.97% of 220,000 active; inhibition, % at 21.7 µM; TR-FRET Mcl-1/Bid-Dy647 peptide binding, 1536-well; AID 1021;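 active means compounds that cut the binding signal by more than half at the single screening dose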;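 further: His-tagged Mcl-1 with europium anti-His antibody binding Bid BH3 peptide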
GLD-1 TGE inh – GLD-1-TGE RNA interaction inhibition (C. elegans). Q17339. purified GLD-1 + fluorescein TGE RNA, fluorescence polarization. inhibition, % at 5.96 µM. 0.44% of 320,000 active. AID 2280;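 active means percent inhibition above a per-plate cutoff, the plate mean of test compounds plus 3 SD, cut at about 30% in these data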
Numbers stand for hits; - = inactive; . = no result shown.

SMILES	Mcl1-Noxa inh	Mcl-1 Bim block	BCLXL inh	MCL1-BIM inh	Mcl1-Bid inh	GLD-1 TGE inh
CCN1CCCc2cc(CN(CCN3CCOCC3)C(=S)Nc3ccc(C)cc3)ccc21	69	-	-	-	-	-
NNc1nc(-c2ccccc2)cs1	-	-	-	-	83.2	-
O=C(CNc1ccc2ccccc2c1)N/N=C/C=C/c1cccc([N+](=O)[O-])c1	77	-	-	-	-	-
CCOC(=O)c1nnn(-c2nonc2N)c1CSc1ccc(C)cc1	-	-	-	-	-	-
COc1ccc(C)cc1NC(C)C(=O)NC(=O)NC1CCCCC1 (stereo not drawn)	.	.	-	-	.	-
COc1ccc(/C=N/NC(=O)c2cccc([N+](=O)[O-])c2)cc1O	-	-	-	-	-	-
O=C(NC1CC(=O)N(c2ccccc2)C1)C1CC1 (stereo not drawn)	.	.	-	-	.	-
CCc1cccc(OCC2Cn3c(nc4c3c(=O)n(C)c(=O)n4C)O2)c1 (stereo not drawn)	.	.	-	-	.	-
O=c1c2ccccc2nc(COc2ccccc2)n1/N=C/c1cn[nH]c1-c1ccccc1	-	-	-	-	55.8	-
c1ccc2c(SCc3cn4ccccc4n3)nncc2c1	-	-	53.9	-	-	-
CCN1C(=O)C(=O)N(CC(=O)N2CCC(C)Sc3ccccc32)C1=O (stereo not drawn)	.	.	-	-	.	-
C/C(=N\Nc1ccc(C(=O)c2c(C)cc3ccccn23)cc1[N+](=O)[O-])c1ccc(O)cc1	-	.	-	-	-	-
COc1ccc(C(c2c(O)cc(C)oc2=O)c2c(O)cc(C)oc2=O)cc1	76	-	-	-	-	-
COC(CNC(=O)C1CCN(S(=O)(=O)c2ccc3nc4c(c(C(=O)O)c3c2)CC(C)CC4)CC1)OC (stereo not drawn)	.	.	31.4	-	.	-
COc1cccc(CNC(=O)c2cc(S(=O)(=O)N3CCOCC3)ccc2N2CCCC2)c1	.	.	-	-	.	-
C=CCN1C(=O)/C(=C2/Sc3ccccc3N2CC)SC1=S	.	.	-	-	.	-
CCCOc1ccc(OCCCCNC(C)CC)cc1 (stereo not drawn)	-	-	-	-	60	-
CCN(CC)S(=O)(=O)c1cccc(C(=O)N/N=C/c2cccc(O)c2O)c1	-	-	-	-	-	-
O=C(N/N=C/c1cccnc1)c1cc2c(ccc3ccccc32)o1	-	-	-	-	55	-
Cc1cccc(S(=O)(=O)c2c(N)n(Cc3ccco3)c3nc4ccccc4nc23)c1	-	-	37	-	-	69
CCOc1ccc(NC(=O)CN(C)C(=O)Cn2cnc3c2c(=O)n(C)c(=O)n3C)cc1OCC	.	.	-	-	.	-
CCOc1ccc(C(=O)N[C@H](C(=O)NNC(=O)c2cccs2)C(C)C)cc1	.	.	.	.	.	-
CC(=O)Oc1ccc(Cl)cc1/C=C/c1ccc2ccccc2n1	-	-	-	-	97	-
COc1ccc2[nH]c(=O)c(CN(C(=O)NC3CCCCC3)C3CCCCC3)cc2c1	-	-	-	-	-	-
COc1ccc(O)c(C(=O)C2c3ccccc3C(=O)N2c2ccc(C)cc2)c1 (stereo not drawn)	-	.	31	-	-	-
SMILES	Mcl1-Noxa inh	Mcl-1 Bim block	BCLXL inh	MCL1-BIM inh	Mcl1-Bid inh	GLD-1 TGE inh
O=c1c(C(c2ccc(O)cc2)c2c(O)nc3n(c2=O)CCCS3)c(O)nc2n1CCCS2	52	-	-	-	-	-
O=C(NCCc1ccncc1)Nc1cccc(Cl)c1	-	-	-	-	-	-
CCOc1ccc(N(C)S(=O)(=O)c2ccc3[nH]cc(C(=O)NCC4CCCO4)c(=O)c3c2)cc1 (stereo not drawn)	-	-	-	-	-	-
NNC(=O)COc1ccc(F)cc1	-	-	-	-	-	-
C(=N\Nc1nc2ccccc2s1)/c1ccccn1	-	.	32	-	-	-
O=C(O)/C=C/C(=O)NCc1ccccc1	-	-	-	-	-	-
CC1=Nc2ccccc2/C1=C\c1nc(-c2ccccc2)oc1O	-	-	-	-	-	-
N#Cc1ccc(-c2cccnc2)nc1SCC(=O)c1ccccc1	-	.	36	-	-	-
CCN1CC=C2C(C#N)=C(N)C(C#N)(C#N)C(CCc3ccccc3)C2C1 (stereo not drawn)	-	-	155	183	-	110
CC(C)Cc1cc(-c2ccco2)c(C#N)c(N)n1	-	48.0	-	-	-	-
Cc1cc(C)cc(-n2c(N)c(C(=O)Nc3c(C)n(C)n(-c4ccccc4)c3=O)c3nc4ccccc4nc32)c1	-	-	32	-	-	-
